{"source": "PubChem BioAssay AID1745848", "about": "(National Center for Advancing Translational Sciences (NCATS), 2022)", "note": "“And” between values parts separate entries of the source, which are not always exact repeats. Identical values can stand only once. About 940 (45%) of roughly 2,100 compounds were called active. Roughly 48% stayed inconclusive and do not appear here. So high a share suggests a set chosen from earlier hits. The list shows a part of the results. A number with no mark means an inactive call. Calls follow the shape of the dose curve; as a rule, active = well fitted inhibition curve with a large enough effect; inconclusive = small, poorly fitted or top-dose-only effect; inactive = no such curve, though single readings can be large or run the other way. Potency is read from the fitted curve at half-maximal effect.", "data": [{"assay": "Confirmatory qHTS for Inhibitors of ATXN expression; also: nearly all actives have a fitted effect of over 65% in size;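 as to activity change, negative = inhibition: 0% = DMSO vehicle wells and -100% = medium-only wells without cells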", "conditions": "ATXN2-luciferase reporter cells, luminescence, 24 h; series mostly up to 11.5 µM; activity change, negative = inhibition: at the top concentration", "method_in_brief": "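A titration, incubated 24 h with reporter cells expressing ATXN2-luciferase. Luminescence (SteadyGlo) gives ATXN2 expression, multiplexed GF-AFC fluorescence gives viability; normalised to DMSO and medium-only wells.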", "values": [{"smiles": "COc1cccc(OC)c1C(=O)OCC(=O)NC(=O)NCc1ccccc1", "activity change, negative = inhibition": "6.51%"}, {"smiles": "CSc1sc(-c2nnc(SCC(=O)Nc3ccc(Cl)cc3)n2C)c2c1C=CCC2", "activity change, negative = inhibition": "-17.3%"}, {"smiles": "CN(C)C(=O)CSc1nc(-c2ccccc2)nc2c1CCCC2", "Potency": "17.8 µM (active)"}, {"smiles": "CC[n+]1c(/C=C/c2c[nH]c3ccccc23)ccc2cc(C)ccc21", "Potency": "7.94 µM (active)"}, {"smiles": "Oc1c(C(Nc2nccs2)c2ccc(C(F)(F)F)cc2)ccc2cccnc12", "note": "(stereo not drawn)", "Potency": "1.78 µM (active)"}, {"smiles": "CCOC(=O)COc1ccc(Br)cc1/C=C/c1[nH]c(=O)[nH]c(=O)c1[N+](=O)[O-]", "activity change, negative = inhibition": "-23.6%"}, {"smiles": "CC(CCc1ccccc1)NC(=O)c1ccc(C(=O)NC(C)CCc2ccccc2)cc1", "note": "(stereo not drawn)", "Potency": "1.58 µM (active)"}, {"smiles": "COc1ccc(CNCCC(c2ccc(OC(C)C)cc2)c2ccccc2OC)cc1", "note": "(stereo not drawn)", "Potency": "3.16 µM (active)"}, {"smiles": "Cc1c(Cl)cccc1NC(=O)N1CCCN(c2nc(-c3ccccc3)ns2)CC1", "Potency": "10 µM (active)"}, {"smiles": "Nc1cccc2nc3ccccc3cc12", "Potency": "7.94 µM (active)"}, {"smiles": "Cc1cccc(OCCCC(=O)Nc2nccs2)c1", "Potency": "3.16 µM (active)"}, {"smiles": "O=C(NCc1ccccc1)C1=C[C@@H](c2csc3ccccc23)C[C@@H](OCCCCO)O1", "Potency": "3.55 µM (active)"}, {"smiles": "O=c1c2ccc(Cl)cc2nc(-c2cccc(C(F)(F)F)c2)n1O", "Potency": "2.51 µM (active)"}, {"smiles": "CC(=O)N1CCCc2cc(S(=O)(=O)N3CCCC(C(=O)N4CCN(c5cc(C)ccc5C)CC4)C3)ccc21", "note": "(stereo not drawn)", "Potency": "3.16 µM (active)"}, {"smiles": "Oc1ccccc1C(Nc1nccs1)c1ccc2cccnc2c1O", "note": "(stereo not drawn)", "Potency": "2.82 µM (active)"}, {"smiles": "C[n+]1c2cc(N)ccc2cc2ccc(N)cc21", "Potency": "4.47 µM (active) and 3.55 µM (active)"}, {"smiles": "CCCc1cc(=O)n2[nH]cc(-c3ccc(Cl)cc3)c2n1", "Potency": "2.82 µM (active)"}, {"smiles": "Cc1cc(OCc2nc(N)nc(N)c2-c2ccc(Cl)c(Cl)c2)ccc1[N+](=O)[O-]", "Potency": "2.51 µM (active)"}, {"smiles": "CC[C@H]1CN2CCc3cc(OC)c(OC)cc3[C@@H]2C[C@@H]1C[C@H]1NCCc2cc(OC)c(OC)cc21", "Potency": "0.0447 µM (active)"}, {"smiles": "Cc1nc2c(OCc3cc(Cl)cc(Cl)c3)cccn2c1N(C)C(=O)CCC1CCCC1", "Potency": "22.4 µM (active)"}, {"smiles": "Cc1[nH]c(-c2ccc(F)cc2)cc1C(=O)N1CCN(c2ccc(Cl)cc2)CC1", "Potency": "25.1 µM (active)"}, {"smiles": "CS/C(=C\\[N+](=O)[O-])Nc1ccc(OC(F)(F)F)cc1", "Potency": "11.2 µM (active)"}, {"smiles": "CO[C@@]12[C@@H]3N[C@@H]3CN1C1=C(C(=O)C(N)=C(C)C1=O)[C@@H]2COC(N)=O", "activity change, negative = inhibition": "6.61%"}, {"smiles": "CC(=O)Nc1ccc(Nc2c3ccccc3nc3ccccc23)cc1", "Potency": "3.55 µM (active)"}, {"smiles": "Cn1cccc1/C=N/N1CCN(Cc2ccccc2Cl)CC1", "activity change, negative = inhibition": "-21.1% [at 57.5 µM]"}, {"smiles": "CSc1nc(C)cc(OCC(=O)N/N=C/c2ccccc2O)n1", "Potency": "2 µM (active)"}, {"smiles": "Cc1occc1C(=O)N/N=C/c1c(O)ccc2ccccc12", "Potency": "1.78 µM (active)"}, {"smiles": "O=C(N/N=C/c1sc(N2CCOCC2)nc1-c1ccccc1)c1ccccc1O", "Potency": "28.2 µM (active)"}, {"smiles": "CC(C)CCn1c(N)c(S(=O)(=O)c2cccs2)c2nc3ccccc3nc21", "Potency": "3.16 µM (active)"}, {"smiles": "c1ccc(-c2nnc(-c3ccccn3)nc2NC2CCCCC2)cc1", "Potency": "1.12 µM (active)"}, {"smiles": "Cc1ccc(/C=C2\\SC(=S)N(CCCC(=O)Nc3ccc(O)cc3)C2=O)cc1", "activity change, negative = inhibition": "-17.4%"}, {"smiles": "CCCOc1ccc(C(=O)NC(=S)NNC(=O)c2c(-c3ccccc3)noc2C)cc1", "activity change, negative = inhibition": "-5.12%"}, {"smiles": "Cc1ccc2nc(NNC(=O)c3ccc(S(=O)(=O)N4CCc5ccccc5C4)cc3)sc2c1", "Potency": "2.51 µM (active)"}, {"smiles": "OC(CNCCc1ccccc1)COc1ccc(OCC(O)CNCCc2ccccc2)cc1", "note": "(stereo not drawn)", "Potency": "12.6 µM (active)"}, {"smiles": "COc1cccc(/C=N/n2c(N)c(S(=O)(=O)c3cccs3)c3nc4ccccc4nc32)c1OC", "Potency": "14.1 µM (active)"}, {"smiles": "Nc1ccn([C@@H]2O[C@H](CO)[C@@H](O)C2O)c(=O)n1", "note": "(stereo partly drawn)", "Potency": "3.55 µM (active)"}, {"smiles": "COc1ccc(/C=C/C(O)=C2/C(=O)N(C)C3(C)CC2c2ccccc2O3)cc1", "note": "(stereo not drawn)", "Potency": "20 µM (active)"}, {"smiles": "COc1ccccc1N1CCN(C(=O)c2cc3c(C)nc4ccccc4c3o2)CC1", "Potency": "3.55 µM (active)"}, {"smiles": "CCn1c2ccccc2c2cc(NC(=O)COC(=O)c3ccccc3F)ccc21", "Potency": "2 µM (active)"}, {"smiles": "CN(C)CCNC(=O)c1cccc2[nH]c(-c3ccncc3)nc12", "Potency": "2.82 µM (active)"}, {"smiles": "CCOC(=O)c1c(NC(=O)COC(=O)c2ccccc2NC)sc(C(=O)N(C)C)c1C", "activity change, negative = inhibition": "-24%"}, {"smiles": "COc1ccc(Nc2c3ccccc3nc3ccccc23)cc1", "Potency": "14.1 µM (active)"}, {"smiles": "OCCN1CCN(C2CCC(c3ccc(F)cc3)c3ccc(F)cc32)CC1", "note": "(stereo not drawn)", "Potency": "25.1 µM (active)"}, {"smiles": "Oc1ccc(Cl)c2cccnc12", "Potency": "28.2 µM (active)"}, {"smiles": "CCCCC(=O)NC(c1ccc(Cl)cc1)c1ccc2cccnc2c1O", "note": "(stereo not drawn)", "Potency": "1.41 µM (active)"}, {"smiles": "Cc1ccccc1C(=O)N/N=C/c1ccc([N+](=O)[O-])s1", "Potency": "12.6 µM (active)"}, {"smiles": "CCOC(=O)c1c(SCCN2CCCC2)n(-c2ccccc2)c(=S)n(-c2ccccc2)c1=O", "Potency": "2.24 µM (active)"}, {"smiles": "COc1ccc(-c2nn(-c3ccccc3)cc2C(=O)NC(=S)NNC(=O)c2ccncc2)cc1", "Potency": "15.8 µM (active)"}, {"smiles": "CCCC/C(C)=N/NC(=O)c1cn(-c2ccccc2)nc1-c1ccccc1", "activity change, negative = inhibition": "-12.8%"}, {"smiles": "Cn1c(SCC(=O)N/N=C/c2ccc([N+](=O)[O-])s2)nnc1-c1ccc(Cl)cc1", "Potency": "10 µM (active)"}, {"smiles": "COc1ccc(OCc2cccc(C(=O)Nn3cc([N+](=O)[O-])cn3)c2)cc1", "Potency": "0.398 µM (active)"}, {"smiles": "NS(=O)(=O)c1ccc(N2N=C(c3ccccc3)CC2c2ccc(F)cc2)cc1", "note": "(stereo not drawn)", "activity change, negative = inhibition": "-25.9%"}, {"smiles": "CC(=O)Nc1cccc(-c2ccnc3c2CC(C)(C(=O)Nc2ccc(Cl)cc2)O3)c1", "note": "(stereo not drawn)", "Potency": "10 µM (active)"}, {"smiles": "COc1ccc(CC(N)c2csc(Nc3ccc(C(=O)c4ccccc4)cc3)n2)cc1", "note": "(stereo not drawn)", "activity change, negative = inhibition": "-34.6%"}, {"smiles": "O=C(Nc1ccc(N2CCOCC2)c(Cl)c1)c1c(F)c(F)c(F)c(F)c1F", "Potency": "1.26 µM (active)"}, {"smiles": "O=C(CNC(=O)c1cccc(F)c1)N/N=C/c1cc(Br)ccc1OC(=O)/C=C/c1ccco1", "Potency": "7.94 µM (active)"}, {"smiles": "CCC(=O)NC(c1ccc(Cl)cc1Cl)c1ccc2cccnc2c1O", "note": "(stereo not drawn)", "Potency": "1.26 µM (active)"}, {"smiles": "COc1ccc(C)cc1Nc1nc(N)c2cc(OC)c(OC)cc2n1", "Potency": "2.82 µM (active)"}, {"smiles": "O=C(CNC(=O)c1ccc2c(c1)OCO2)N/N=C/c1cc(Br)ccc1O", "Potency": "3.55 µM (active)"}, {"smiles": "Cc1ccc2c(c1)N(C)/C(=C/c1cccc[n+]1C)S2", "Potency": "4.47 µM (active)"}, {"smiles": "Cc1ccc(Cc2cnc(N3C(=N)SC(C)C3=O)s2)cc1", "note": "(stereo not drawn)", "activity change, negative = inhibition": "-5.04%"}, {"smiles": "C/C(=N\\NC(=O)CCCNc1ccc(C)cc1)c1ccccn1", "Potency": "14.1 µM (active)"}, {"smiles": "COc1ccccc1NCC(=O)N/N=C/c1c(O)ccc2ccccc12", "Potency": "3.16 µM (active)"}, {"smiles": "Cc1cc(C(=O)N/N=C/c2cc(Br)ccc2OC(=O)c2ccccc2Cl)n[nH]1", "Potency": "3.98 µM (active)"}, {"smiles": "C=CCn1cnc2c(c1=O)c1nc3ccccc3nc1n2/N=C/c1cc(OC)c(OC)c(OC)c1", "Potency": "14.1 µM (active)"}, {"smiles": "Cc1cc(=O)[nH]c(N=N/C(=N/Nc2ccccc2C)c2ccccc2)n1", "Potency": "1.58 µM (active)"}, {"smiles": "N#Cc1c(NCCN)nc(-c2ccco2)c2c1CCCC2", "Potency": "25.1 µM (active)"}, {"smiles": "COc1cc(C(=O)N/N=C(\\c2ccccc2)c2ccccn2)cc(OC)c1OC", "Potency": "0.355 µM (active)"}, {"smiles": "O=C(c1ccco1)N1CCN(c2ncnc3scc(-c4cccs4)c23)CC1", "activity change, negative = inhibition": "-20.8%"}, {"smiles": "Clc1ccc(C[n+]2cc(-c3ccccc3)n3c2CCCCC3)c(Cl)c1", "Potency": "15.8 µM (active)"}, {"smiles": "CCC(=O)NC(c1ccc(OC)cc1)c1cc(Cl)c2cccnc2c1O", "note": "(stereo not drawn)", "Potency": "3.16 µM (active)"}, {"smiles": "O=C(Nc1ccc2c(c1)CCC2)C1CCN(c2c3c(nc4ncnn24)CCC3)CC1", "Potency": "7.94 µM (active)"}, {"smiles": "CC1(C)COCN1S(=O)(=O)c1ccc(C(=O)Nc2nnc(-c3ccc(Cl)s3)o2)cc1", "Potency": "1.12 µM (active)"}, {"smiles": "O=C(NCCc1csc(-c2cccnc2)n1)c1cccc(Cl)c1", "activity change, negative = inhibition": "-25.2% [at 57.5 µM]"}, {"smiles": "CN1C(=O)/C(=C\\c2ccccc2F)Sc2ccc(C(=O)NC3CCN(Cc4ccccc4)CC3)cc21", "Potency": "3.16 µM (active)"}, {"smiles": "O=C(C(Br)=Cc1ccccc1)c1ccccc1", "Potency": "10 µM (active)"}, {"smiles": "Cc1cccc(NC(=O)CCC(=O)N/N=C/c2ccc(O)cc2O)c1", "Potency": "3.16 µM (active)"}, {"smiles": "CC1=CC(C)(C)Nc2ccc(OC(=O)CN3C(=O)CCC3=O)cc21", "Potency": "3.55 µM (active)"}]}]}
